Among the data in PubChem BioAssay (EPA / NIEHS) are outcome and AC50 values, retold here.

Usually AC50 stands for the midpoint of the concentration-response curve, whichever way the signal moves.

Test [1] in a line: BSK_CASM3C_SRB: Viability Assessment in the BioMAP Diversity Plus: CASM3C Assay (AID 2283050).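 Note: total protein by SRB staining as cytotoxicity measure in parallel cultures; cells exposed to compound for 24 h.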 As to conditions: primary human coronary artery smooth muscle cells.
Read-out in test [2]: Thrombomodulin, THBD (gene 7056)
Description: BSK_CASM3C_Thrombomodulin: BioMAP Diversity Plus: CASM3C Assay for Thrombomodulin Biomarker Activity (AID 2283051).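 Note: thrombomodulin protein level measured by ELISA 24 h after dosing.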 As to conditions: primary human coronary artery smooth muscle cells; actives raise or lower the signal.

Read-out in test [3]: Tissue Factor, F3 (gene 2152)
Description: BSK_CASM3C_TissueFactor: BioMAP Diversity Plus: CASM3C Assay for Tissue Factor Biomarker Activity (AID 2283052).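 Note: cell surface tissue factor protein level read by ELISA.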 As to conditions: primary human coronary artery smooth muscle cells; actives raise or lower the signal.

Read-out in test [4]: Interferon-gamma inducible Protein 10 (IP10), CXCL10 (gene 3627)
Put plainly: BSK_hDFCGF_IP10: BioMAP Diversity Plus: hDFCGF Assay for Interferon-gamma inducible Protein 10 (IP10) Biomarker Activity (AID 2283053). Particulars: primary human foreskin fibroblasts; actives raise or lower the signal. The essentials:
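IP-10 levels, quantified by ELISA, are taken from human foreskin fibroblast cultures 24 h after chemical treatment, with DMSO serving as negative control and baseline for bidirectional analysis.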

Read-out in test [5]: Urokinase-type plasminogen activator receptor (uPAR), PLAUR (gene 5329)
Put plainly: BSK_CASM3C_uPAR: BioMAP Diversity Plus: CASM3C Assay for Urokinase-type plasminogen activator receptor (uPAR) Biomarker Activity (AID 2283054).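 Note: cell-surface uPAR protein level quantified by ELISA.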 Particulars: primary human coronary artery smooth muscle cells; actives raise or lower the signal.

Read-out in test [6]: Vascular cell adhesion molecule 1 (VCAM1), VCAM1 (gene 7412)
Put plainly: BSK_CASM3C_VCAM1: BioMAP Diversity Plus: CASM3C Assay for Vascular cell adhesion molecule 1 (VCAM1) Biomarker Activity (AID 2283055).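 Note: VCAM-1 protein level quantified by ELISA on the cells.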 As to conditions: primary human coronary artery smooth muscle cells; actives raise or lower the signal.

Read-out in test [7]: Collagen III, COL3A1 (gene 1281)
Put plainly: BSK_hDFCGF_CollagenIII: BioMAP Diversity Plus: hDFCGF Assay for Collagen III Biomarker Activity (AID 2283056). As to conditions: primary human foreskin fibroblasts; actives raise or lower the signal. An outline of the steps: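 Response relative to DMSO, fitted in both directions, reflects ELISA-measured collagen III in human primary skin fibroblasts 24 h after compound addition.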

Read-out in test [8]: Epidermal growth factor receptor (EGFR), EGFR (gene 1956)
Description: BSK_hDFCGF_EGFR: BioMAP Diversity Plus: hDFCGF Assay for Epidermal growth factor receptor (EGFR) Biomarker Activity (AID 2283057). Particulars: primary human foreskin fibroblasts; actives raise or lower the signal. The essentials:
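Measured by ELISA: EGFR levels on primary human foreskin fibroblasts 24 h after chemical treatment, analysed relative to DMSO with bidirectional fitting.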

Read-out in test [9]: Interleukin-8 (IL8), CXCL8 (gene 3576)
Put plainly: BSK_hDFCGF_IL8: BioMAP Diversity Plus: hDFCGF Assay for Interleukin-8 (IL8) Biomarker Activity (AID 2283058). Particulars: primary human foreskin fibroblasts; actives raise or lower the signal. The essentials:
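Fibroblast monolayers (human foreskin, hDFCGF) received test chemical for 24 h before ELISA detection of IL-8; either increases or decreases relative to DMSO count as activity.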

Test [10] can be described thus: BSK_hDFCGF_Proliferation: Cell Proliferation Assessment in the BioMAP Diversity Plus: hDFCGF Assay (AID 2283059).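 Note: curves fitted for both rise and fall of signal versus DMSO baseline.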 As to conditions: primary human foreskin fibroblasts. The essentials: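 This proliferation readout used SRB total-protein staining of human foreskin fibroblasts […], normalized to DMSO with bidirectional curve fitting.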

The structures appear in SMILES notation. The source made the active and inactive calls. Rule for the calls: active = hit-call score of the fitted dose curve at least 0.9, where 1 is the maximum; inactive = score below 0.9.

On to `COc1cc(Cl)c(OC)cc1Cl`, for which the outcome in test [1], in test [2], in [3], in test [4], in test [5] and in test [6] was inactive. Besides, the result in test [7], in test [8], in test [9] and in [10] was inactive.
Take `C=CCOC(=O)C(C)(C)OC(=O)c1cc(-n2c(=O)cc(C(F)(F)F)n(C)c2=O)ccc1Cl`: the result in test [1], in test [2], in [3], in [6], in test [7] and in test [9] was inactive. Moreover, in [10], the result was inactive. The concentration at half-maximal activity (AC50) in [4] was 1.2 µM (active); in [5], 0.984 µM (active); in [8] it was 0.98 µM (active).
Take `Cc1cc(C)nc(Nc2ccccc2)n1`: the outcome in test [1], in test [2], in test [3], in test [4], in [5] and in test [6] was inactive. In addition, the outcome in test [7], in test [8], in test [9] and in [10] was inactive.
Turning to `C=C(C)CN(CC)c1c([N+](=O)[O-])cc(C(F)(F)F)cc1[N+](=O)[O-]`, the result in test [1], in test [2], in test [3], in test [5], in test [6] and in test [7] was inactive. For the same molecule, the result in [8] and in test [9] was inactive. Further, the AC50 in test [4] is 20 µM (active); in [10] it was 19.5 µM (active).
Turning to `COP(=S)(OC)SCn1nnc2ccccc2c1=O`, the outcome in test [1], in test [2], in test [3], in test [4], in [5] and in test [6] was inactive. Besides, the outcome in test [7], in [8] and in test [9] was inactive. In addition, the AC50 in [10] is 26.2 µM (active).
As for `O=P(O)(O)CCCl`, the outcome in test [1], in test [2], in test [3], in test [4], in test [5] and in [6] was inactive. In addition, the outcome in test [7], in test [8], in test [9] and in [10] was inactive.
For the molecule `Cc1c(COC(=O)[C@@H]2[C@H](/C=C(\Cl)C(F)(F)F)C2(C)C)cccc1-c1ccccc1`, the outcome in test [1], in test [3], in test [4], in test [5], in test [6] and in test [7] was inactive. The result in test [8] and in test [9] was inactive. Moreover, the half-maximal activity concentration (AC50) in test [2] is 18.1 µM (active); in [10] it was 16.9 µM (active).
For `CCSC(=O)N1CCCCCC1`, the result in test [1], in test [2], in test [3], in test [4], in test [5] and in [6] was inactive. Also, the result in test [7], in test [8], in test [9] and in test [10] was inactive.
Consider `CCN(CC)c1nc(C)cc(OP(=S)(OC)OC)n1`, for which the result in test [1], in test [3], in [5], in test [6], in [7] and in [8] was inactive. The outcome in test [9] was inactive. Besides, the concentration at half-maximal activity (AC50) in test [2], in [4] and in test [10] was 20 µM (active) in each case.
On to `CO/N=C(/C1=NOCCO1)c1ccccc1Oc1ncnc(Oc2ccccc2Cl)c1F`, for which the outcome in test [1], in test [2], in test [3], in test [4], in test [5] and in test [6] was inactive. Also, the result in [7], in [8] and in test [9] was inactive. The concentration at half-maximal activity (AC50) in [10] is 26.7 µM (active).
For `COC(=O)NC(=S)Nc1ccccc1NC(=S)NC(=O)OC`, the outcome in [1], in [2], in test [3], in test [4], in test [5] and in test [6] was inactive. Also, the outcome in test [7], in test [8] and in test [9] was inactive. Besides, the concentration at half-maximal activity (AC50) in [10] was 29.8 µM (active).
Consider `CCN(CC)C(=O)C(C)Oc1cccc2ccccc12` (stereo not given), for which the result in test [1], in [3], in test [5], in [6], in [8] and in [9] was inactive. The outcome in [10] was inactive. Further, the concentration at half-maximal activity (AC50) is 0.148 µM (active) in test [2], 3.97 µM (active) in [4] and 0.148 µM (active) in test [7].
With `COP(=S)(OC)Oc1ccc([N+](=O)[O-])c(C)c1`, the result in [1], in test [2], in test [3], in [5], in test [6] and in test [8] was inactive. The result in [9] was inactive. The AC50 in test [4] is 14 µM (active); in test [7], 22.7 µM (active); in test [10], 24.2 µM (active).
With `CCOc1nc(F)cc2nc(S(=O)(=O)Nc3c(Cl)cccc3Cl)nn12`, the outcome in [1], in test [2], in [3], in test [4], in [5] and in test [6] was inactive. The outcome in test [7], in test [8], in test [9] and in test [10] was inactive.
As to `CC(C)N1C(=O)c2ccccc2NS1(=O)=O`, the outcome in test [1], in test [2], in test [3], in test [5], in [6] and in test [8] was inactive. For the same molecule, the result in test [9] and in [10] was inactive. The values for the concentration at half-maximal activity (AC50) in test [4] and in test [7] were 13.4 µM (active) and 0.144 µM (active), respectively.
In the case of `O=c1n(Cl)c(=O)n(Cl)c(=O)n1Cl`, the result in test [1], in test [3], in test [5], in test [6], in test [7] and in test [8] was inactive. The outcome in test [9] and in test [10] was inactive. The AC50 in [2] is 12.7 µM (active); in test [4], 20 µM (active).
As to `Cc1nc(N(C)C)nc(OC(=O)N(C)C)c1C`, the result in test [1], in test [2], in [3], in test [4], in [5] and in test [6] was inactive. Further, the result in test [7], in test [8], in test [9] and in [10] was inactive.
Turning to `COP(=O)(OC)O/C(C)=C/C(=O)N(C)C`, the outcome in [1], in [2], in [3], in test [4], in [5] and in test [6] was inactive. Moreover, the result in [7], in test [8], in test [9] and in test [10] was inactive.
